Test results reported in the supplement of paper PMC10849652.
About 7,900 targets were measured; listed, in parts, are those with a hit and a random draw of the rest. About 0.6% of all pairs of compound and target were hits. Values without a mark were called inactive.

Experiments:
Assay in all cases: log2 fold change, soluble protein after heating vs DMSO (PISA); higher = thermal stabilisation; K562 cells, 10 uM, 30 min; active = over 0.2 and 3.5 SD of the protein, either way, in both replicates (recomputed)
[1] = compound: NC(=O)Nc1cc(-c2cccc(F)c2)sc1C(=O)N[C@H]1CCCNC1
Method in brief: (§1)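 Thermal stability values are relative to control samples and come from duplicates. They are expressed as log2 fold changes. For measurement, K562 cells (2×10^6 cells/mL) received 10 μM compound for 30 min, and aliquots were heated for 3 min over 48°C-58°C, pooled, and extracted at 4°C in PBS with 0.5% NP-40. Soluble protein, the supernatant after 21,000xg for 90 min, was quantified by TMTpro 16plex LC-MS/MS with equalised channel sums.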

[2] = compound: NC(=O)c1cnc(N[C@@H]2CCCC[C@@H]2N)nc1Nc1cccc(-n2nccn2)c1
Method in brief: as §1

[3] = compound: NC1(c2ccc(-c3nc4ccn5c(=O)[nH]nc5c4cc3-c3ccccc3)cc2)CCC1
Method in brief: as §1

[4] = compound: NCC(=O)Nc1ccc(-n2nc(C(F)(F)F)cc2-c2ccc3c(ccc4ccccc43)c2)cc1
Method in brief: as §1

[5] = compound: Nc1ccccc1NC(=O)c1ccc(CNC(=O)OCc2cccnc2)cc1 [entinostat]
Method in brief: as §1

[6] = compound: O=C(CCCCCCC(=O)Nc1ccccc1)NO [vorinostat]
Method in brief: as §1

[7] = compound: O=C(CCCCCCNC(=O)c1cnc(N(c2ccccc2)c2ccccc2Cl)nc1)NO [citarinostat]
Method in brief: as §1

[8] = compound: O=C(O)c1ccc2c(c1)nc(Nc1cccc(Cl)c1)c1ccncc12 [silmitasertib]
Method in brief: as §1

[9] = compound: O=C1NC(=O)C(c2cnc3ccccn23)=C1c1cn2c3c(cc(F)cc13)CN(C(=O)N1CCCCC1)CC2
Method in brief: as §1

[10] = compound: c1cc(OCCN2CCCCC2)cc(-c2n[nH]c3ccc(-c4nnc[nH]4)cc23)c1
Method in brief: as §1

[11] = compound: c1cn2cc(-c3ccc4cn[nH]c4c3)nc(Nc3ccc(N4CCOCC4)cc3)c2n1 [entospletinib]
Method in brief: as §1

Sequence of UniProt Q9UNS2 (Q9UNS2 whole entry, looked up): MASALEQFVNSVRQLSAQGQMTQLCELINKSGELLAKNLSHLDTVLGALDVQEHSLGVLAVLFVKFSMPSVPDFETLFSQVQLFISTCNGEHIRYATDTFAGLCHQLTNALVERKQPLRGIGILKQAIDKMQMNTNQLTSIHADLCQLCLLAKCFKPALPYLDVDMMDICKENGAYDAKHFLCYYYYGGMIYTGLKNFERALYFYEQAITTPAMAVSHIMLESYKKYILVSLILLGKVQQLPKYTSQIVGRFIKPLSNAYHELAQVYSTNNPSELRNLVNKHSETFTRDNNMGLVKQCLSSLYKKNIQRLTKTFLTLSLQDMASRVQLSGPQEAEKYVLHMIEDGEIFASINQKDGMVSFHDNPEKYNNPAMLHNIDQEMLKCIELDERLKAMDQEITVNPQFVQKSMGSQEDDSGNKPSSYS
Sequence of UniProt Q9UIV1 (Q9UIV1 whole entry, looked up): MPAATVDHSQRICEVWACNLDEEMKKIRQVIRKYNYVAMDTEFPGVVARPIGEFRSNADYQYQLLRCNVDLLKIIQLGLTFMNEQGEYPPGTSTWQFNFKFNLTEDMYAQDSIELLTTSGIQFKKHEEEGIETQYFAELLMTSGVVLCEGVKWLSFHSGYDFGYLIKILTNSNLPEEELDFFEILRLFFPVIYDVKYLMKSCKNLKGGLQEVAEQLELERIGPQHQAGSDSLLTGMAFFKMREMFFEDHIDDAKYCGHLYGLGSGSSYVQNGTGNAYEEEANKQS
Sequence of UniProt O43405 (O43405 whole entry, looked up): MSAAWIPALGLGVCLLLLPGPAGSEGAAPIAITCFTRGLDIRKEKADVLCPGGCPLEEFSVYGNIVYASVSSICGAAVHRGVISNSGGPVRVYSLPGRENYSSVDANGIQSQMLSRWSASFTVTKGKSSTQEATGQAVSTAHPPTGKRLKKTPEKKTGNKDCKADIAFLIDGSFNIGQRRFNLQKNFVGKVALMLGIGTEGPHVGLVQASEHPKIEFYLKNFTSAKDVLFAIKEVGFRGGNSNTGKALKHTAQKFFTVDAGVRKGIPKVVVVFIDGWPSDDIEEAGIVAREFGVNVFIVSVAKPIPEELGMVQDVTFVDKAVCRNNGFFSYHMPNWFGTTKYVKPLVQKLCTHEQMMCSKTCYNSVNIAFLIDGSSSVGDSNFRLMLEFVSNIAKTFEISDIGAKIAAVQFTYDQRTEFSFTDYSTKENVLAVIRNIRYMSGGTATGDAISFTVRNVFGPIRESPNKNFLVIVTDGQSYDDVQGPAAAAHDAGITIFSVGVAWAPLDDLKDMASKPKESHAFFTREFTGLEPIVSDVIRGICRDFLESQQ
Sequence of UniProt Q99653 (Q99653 whole entry, looked up): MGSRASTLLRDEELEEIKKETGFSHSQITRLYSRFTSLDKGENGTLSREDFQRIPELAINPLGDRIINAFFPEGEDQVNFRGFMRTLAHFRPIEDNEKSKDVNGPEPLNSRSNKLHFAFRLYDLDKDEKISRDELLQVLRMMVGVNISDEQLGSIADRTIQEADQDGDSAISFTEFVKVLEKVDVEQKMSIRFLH
Sequence of UniProt Q9Y6H1 (Q9Y6H1 whole entry, looked up): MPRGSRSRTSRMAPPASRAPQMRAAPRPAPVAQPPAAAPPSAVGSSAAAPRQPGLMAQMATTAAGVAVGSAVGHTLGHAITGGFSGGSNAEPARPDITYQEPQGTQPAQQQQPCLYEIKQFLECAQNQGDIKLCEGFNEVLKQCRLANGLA
Sequence of UniProt O15182 (O15182 whole entry, looked up): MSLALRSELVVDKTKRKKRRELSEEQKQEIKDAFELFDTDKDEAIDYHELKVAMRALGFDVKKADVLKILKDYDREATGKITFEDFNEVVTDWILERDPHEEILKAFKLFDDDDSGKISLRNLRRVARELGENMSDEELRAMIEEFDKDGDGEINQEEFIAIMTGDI
Sequence of UniProt Q86X83 (Q86X83 whole entry, looked up): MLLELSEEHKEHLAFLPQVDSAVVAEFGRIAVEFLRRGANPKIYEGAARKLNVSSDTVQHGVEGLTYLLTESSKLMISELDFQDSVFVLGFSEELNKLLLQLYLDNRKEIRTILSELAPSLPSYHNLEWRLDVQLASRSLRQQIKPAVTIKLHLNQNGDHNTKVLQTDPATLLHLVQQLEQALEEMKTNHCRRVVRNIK
Sequence of UniProt Q5T6V5 (Q5T6V5 whole entry, looked up): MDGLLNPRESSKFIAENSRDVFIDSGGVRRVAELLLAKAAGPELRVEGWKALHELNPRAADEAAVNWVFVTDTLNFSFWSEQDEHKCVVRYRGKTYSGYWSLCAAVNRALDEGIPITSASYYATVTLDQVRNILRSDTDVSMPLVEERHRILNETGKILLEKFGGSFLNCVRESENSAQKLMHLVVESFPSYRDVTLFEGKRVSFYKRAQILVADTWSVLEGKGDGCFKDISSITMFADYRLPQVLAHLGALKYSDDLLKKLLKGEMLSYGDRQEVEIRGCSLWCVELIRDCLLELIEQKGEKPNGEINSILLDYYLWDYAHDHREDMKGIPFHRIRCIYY
Sequence of UniProt P48729 (P48729 whole entry, looked up): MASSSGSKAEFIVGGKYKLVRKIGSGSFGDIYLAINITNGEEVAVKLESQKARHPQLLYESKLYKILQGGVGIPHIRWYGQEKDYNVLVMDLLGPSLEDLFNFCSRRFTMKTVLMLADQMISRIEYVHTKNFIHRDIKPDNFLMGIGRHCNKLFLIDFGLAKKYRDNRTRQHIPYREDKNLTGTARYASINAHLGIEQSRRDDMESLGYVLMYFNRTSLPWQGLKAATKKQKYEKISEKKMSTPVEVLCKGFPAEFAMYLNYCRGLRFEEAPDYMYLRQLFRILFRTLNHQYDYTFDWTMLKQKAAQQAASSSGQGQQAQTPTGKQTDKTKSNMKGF
Sequence of UniProt Q8IWV2 (Q8IWV2 whole entry, looked up): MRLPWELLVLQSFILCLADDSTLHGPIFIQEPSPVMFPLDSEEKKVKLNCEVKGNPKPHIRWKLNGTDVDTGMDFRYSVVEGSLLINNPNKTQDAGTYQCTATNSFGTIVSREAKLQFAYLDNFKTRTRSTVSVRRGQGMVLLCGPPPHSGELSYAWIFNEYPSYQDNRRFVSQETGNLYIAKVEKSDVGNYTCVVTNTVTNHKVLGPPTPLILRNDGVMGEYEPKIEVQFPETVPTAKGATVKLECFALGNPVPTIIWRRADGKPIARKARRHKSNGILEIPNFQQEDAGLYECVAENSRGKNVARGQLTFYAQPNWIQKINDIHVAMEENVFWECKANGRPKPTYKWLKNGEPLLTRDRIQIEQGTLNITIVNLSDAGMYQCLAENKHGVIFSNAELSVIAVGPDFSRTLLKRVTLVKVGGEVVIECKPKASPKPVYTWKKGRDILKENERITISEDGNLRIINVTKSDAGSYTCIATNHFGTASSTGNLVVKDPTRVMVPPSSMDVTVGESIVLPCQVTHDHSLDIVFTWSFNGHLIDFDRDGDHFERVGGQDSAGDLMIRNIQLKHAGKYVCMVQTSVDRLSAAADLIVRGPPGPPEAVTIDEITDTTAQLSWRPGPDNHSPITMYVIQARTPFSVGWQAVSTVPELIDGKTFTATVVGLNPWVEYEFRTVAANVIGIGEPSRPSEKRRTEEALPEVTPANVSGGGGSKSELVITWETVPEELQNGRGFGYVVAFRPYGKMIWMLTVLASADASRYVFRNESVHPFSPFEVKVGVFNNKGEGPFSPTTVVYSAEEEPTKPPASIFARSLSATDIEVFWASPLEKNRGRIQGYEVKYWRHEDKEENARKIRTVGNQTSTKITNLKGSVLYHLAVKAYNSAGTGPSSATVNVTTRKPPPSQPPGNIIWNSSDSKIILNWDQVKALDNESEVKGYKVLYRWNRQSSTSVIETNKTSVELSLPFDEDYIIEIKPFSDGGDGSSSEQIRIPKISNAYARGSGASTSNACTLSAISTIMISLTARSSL
Sequence of UniProt Q8WUX2 (Q8WUX2 whole entry, looked up): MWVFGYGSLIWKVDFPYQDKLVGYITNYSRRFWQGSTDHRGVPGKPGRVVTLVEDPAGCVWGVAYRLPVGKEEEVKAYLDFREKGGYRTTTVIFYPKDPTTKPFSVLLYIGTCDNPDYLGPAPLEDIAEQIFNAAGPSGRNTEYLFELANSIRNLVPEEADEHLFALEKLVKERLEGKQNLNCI
Sequence of UniProt Q96GQ5 (Q96GQ5 whole entry, looked up): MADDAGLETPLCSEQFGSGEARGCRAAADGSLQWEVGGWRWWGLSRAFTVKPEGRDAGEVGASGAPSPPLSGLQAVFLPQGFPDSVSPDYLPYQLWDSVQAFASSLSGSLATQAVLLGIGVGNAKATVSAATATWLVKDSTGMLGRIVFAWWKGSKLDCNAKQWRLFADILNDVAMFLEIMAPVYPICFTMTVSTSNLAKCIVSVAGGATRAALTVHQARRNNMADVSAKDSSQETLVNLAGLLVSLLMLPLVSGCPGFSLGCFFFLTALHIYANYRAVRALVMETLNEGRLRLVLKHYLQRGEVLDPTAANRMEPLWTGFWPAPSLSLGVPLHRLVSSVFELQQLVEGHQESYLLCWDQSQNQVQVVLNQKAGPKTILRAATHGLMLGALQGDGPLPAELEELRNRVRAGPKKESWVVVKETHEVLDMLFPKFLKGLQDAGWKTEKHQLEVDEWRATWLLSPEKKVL
Sequence of UniProt P35219 (P35219 whole entry, looked up): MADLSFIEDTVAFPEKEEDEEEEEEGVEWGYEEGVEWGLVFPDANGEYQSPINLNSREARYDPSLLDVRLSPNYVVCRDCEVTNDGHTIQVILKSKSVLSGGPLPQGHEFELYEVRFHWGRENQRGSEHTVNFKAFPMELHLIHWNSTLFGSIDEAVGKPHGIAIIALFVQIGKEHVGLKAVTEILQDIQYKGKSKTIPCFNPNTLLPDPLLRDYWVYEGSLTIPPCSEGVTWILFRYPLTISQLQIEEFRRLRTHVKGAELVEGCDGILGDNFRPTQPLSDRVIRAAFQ
Sequence of UniProt Q8N1A6 (Q8N1A6 whole entry, looked up): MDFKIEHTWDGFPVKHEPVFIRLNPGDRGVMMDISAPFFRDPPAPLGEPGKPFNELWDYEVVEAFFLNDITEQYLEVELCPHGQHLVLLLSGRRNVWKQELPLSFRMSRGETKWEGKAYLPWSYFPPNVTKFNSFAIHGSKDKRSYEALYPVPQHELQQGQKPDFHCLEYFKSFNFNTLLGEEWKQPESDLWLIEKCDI

| Target | log2 fold change [1] | log2 fold change [2] | log2 fold change [3] | log2 fold change [4] | log2 fold change [5] | log2 fold change [6] | log2 fold change [7] | log2 fold change [8] | log2 fold change [9] | log2 fold change [10] | log2 fold change [11] |
| --- | --- | --- | --- | --- | --- | --- | --- | --- | --- | --- | --- |
| CHST11 (UniProt Q9NPF2) | -0.045 | 0.068 | -0.181 | 0.139 | -0.027 | 0.001 | 0.276 | -0.044 | 0.013 | 0.054 | -0.1 |
| CDK6 (UniProt Q00534) | -0.004 | -0.082 | -0.017 | -0.003 | 0.009 | 0.005 | -0.006 | 0.131 | 0.146 | 0.017 | 0.036 |
| COCH (UniProt O43405) | 0.024 | -0.014 | 0.035 | 0.13 | 0.123 | -0.122 | -0.084 | 0.072 | 0.055 | -0.149 | -0.012 |
| CETN3 (UniProt O15182) | -0.016 | -0.059 | -0.031 | -0.102 | 0.033 | -0.126 | -0.002 | 0.032 | -0.1 | -0.061 | 0.025 |
| CHCHD4 isoform 2 (UniProt Q8N4Q1) | 0.335 | 0.06 | -0.007 | 0.084 | 0.339 | 0.442 | -0.013 | 0.038 | 0.123 | 0.027 | 0.036 |
| CNTN4 (UniProt Q8IWV2) | 0.016 | -0.056 | 0.614 | -0.085 | -0.106 | 0.017 | 0.141 | -0.197 | -0.18 | 0.088 | -0.148 |
| COPS3 (UniProt Q9UNS2) | 0 | -0.034 | -0.002 | 0.011 | 0.002 | -0.003 | 0.014 | -0.02 | -0.021 | -0.019 | 0.011 |
| COMMD2 (UniProt Q86X83) | -0.007 | -0.034 | -0.098 | 0.039 | -0.062 | 0.049 | 0.011 | 0.053 | 0.011 | -0.08 | 0.015 |
| CES2 isoform 4 (UniProt O00748) | 0.116 | 0.017 | -0.051 | 0.095 | -0.083 | -0.017 | -0.083 | 0.076 | 0.027 | -0.016 | 0.02 |
| CLSPN (UniProt Q9HAW4) | -0.015 | -0.009 | -0.003 | -0.013 | -0.048 | -0.028 | 0.026 | 0.053 | -0.062 | -0.086 | 0.057 |
| C9orf64 (UniProt Q5T6V5) | 0 | -0.155 | -0.338 | -0.02 | 0.088 | 0.167 | 0.064 | 0.037 | 0.012 | -0.106 | 0.009 |
| CHAC2 (UniProt Q8WUX2) | 0.022 | -0.019 | -0.008 | -0.028 | -0.017 | -0.016 | -0.232 | 0.022 | -0.03 | 0.419 (active) | 0.323 |
| CAD (UniProt P27708) | 0.033 | -0.014 | -0.145 | 0.008 | -0.026 | 0.088 | 0.014 | 0.003 | 0.108 | -0.141 | -0.089 |
| CNOT7 (UniProt Q9UIV1) | -0.053 | 0.039 | 0 | 0.028 | 0.091 | 0.152 | -0.12 | 0.12 | 0.032 | -0.089 | 0.122 |
| CLPP (UniProt Q16740) | 0.044 | -0.027 | 0.027 | -0.008 | 0.029 | -0.05 | 0.027 | 0.007 | 0.096 | -0.031 | 0.01 |
| C16orf58 (UniProt Q96GQ5) | -0.047 | -0.05 | -0.111 | -0.08 | 0.001 | 0.026 | 0.034 | 0.032 | -0.027 | -0.017 | 0.011 |
| CHCHD2 (UniProt Q9Y6H1) | -0.039 | -0.011 | 0.022 | 0.012 | -0.01 | 0.005 | 0.018 | 0.009 | -0.13 | -0.008 | 0.028 |
| CPT2 (UniProt P23786) | -0.045 | -0.264 | 0.193 | -0.052 | 0.174 | -0.097 | -0.109 | -0.08 | 0.014 | 0.157 | 0.206 |
| CA8 (UniProt P35219) | 0.035 | -0.069 | -0.167 | -0.058 | 0.049 | 0.025 | 0.108 | 0.029 | -0.142 | -0.027 | 0.094 |
| CERS2 (UniProt Q96G23) | -0.015 | 0 | -0.103 | -0.019 | 0.04 | 0.057 | 0.035 | -0.018 | 0.027 | -0.087 | -0.018 |
| CSNK1A1 (UniProt P48729) | -0.067 | -0.001 | 0.031 | 0.019 | 0.023 | -0.087 | 0.016 | 0.048 | 0.243 | -0.084 | 0.009 |
| CDK9 isoform 2 (UniProt P50750) | -0.05 | -0.038 | -0.057 | 0.22 | 0.005 | 0.102 | -0.002 | -0.015 | 0.152 | -0.084 | 0.012 |
| C4orf33 (UniProt Q8N1A6) | 0.152 | -0.003 | -0.218 | -0.061 | -0.156 | -0.05 | 0 | -0.126 | 0.019 | -0.063 | 0.082 |
| CDK8 (UniProt P49336) | -0.038 | 0.011 | 0.036 | 0.014 | -0.152 | 0.038 | -0.002 | 0.175 | 0.036 | -0.019 | -0.037 |
| CHP1 (UniProt Q99653) | -0.1 | 0.014 | -0.104 | 0.19 | -0.012 | -0.066 | 0.001 | 0.061 | -0.054 | 0.011 | 0.044 |
| CDC37L1 (UniProt Q7L3B6) | -0.061 | -0.074 | 0.018 | 0.033 | -0.011 | -0.017 | -0.064 | 0.07 | -0.022 | -0.102 | 0.042 |
| CHD3 isoform 3 (UniProt Q12873) | 0.023 | -0.152 | -0.113 | -0.013 | 0.036 | 0.101 | 0.057 | 0.154 | 0.057 | -0.101 | -0.001 |
